{"source": "PubChem BioAssay (NCATS)", "note": "Results filed as inconclusive are left out. Active and inactive are the calls of the source. Calls come from the whole dose curve; as a rule, active = well fitted cell-killing curve with a large enough effect; inconclusive = small, poorly fitted or top-dose-only effect, or effect the other way; inactive = flat fitted curve, though single readings scatter. Potency is the fitted concentration of half-maximal effect."}
{"assay": "qHTS of pediatric cancer cell lines to identify multiple opportunities for drug repurposing: Confirmatory screen for control Hh wild type fibroblast cells (AID 1347121); note: nearly all actives have a fitted effect of over 70% in size", "settings": "viability qHTS; series mostly up to 45.9 µM; activity, negative = cytotoxic: at the top concentration", "text": "Drug repurposing or repositioning has been offered as a strategy for drug development in oncology programs. This approach has special potential for childhood cancers and other rare or orphan diseases, where the expected return on new drug development has been a disincentive to pharmaceuticals.\nIn this project we exploit the poly-pharmacology of drugs to discover new indications via phenotypic screening of a panel of 19 well-characterized cell lines derived from solid tumors seen in children and adolescents. The goal is to identify approved drugs with previously unrecognized anticancer properties that has the potential to reveal new mechanisms and biological processes involved in carcinogenesis or drug resistance. We employed a titration-based paradigm (quantitative high-throughput screening or qHTS), where all compounds were tested at multiple concentrations for their effect on cell viability. Concentration-response curves (CRCs) were derived directly from the primary screen, and both potency and efficacy values were used to identify compounds with robust bioactivity profiles. We screened the NIH Chemical Genomics Center (NCGC) Pharmaceutical Collection (NPC) and Mechanism Interrogation Plate (MIPE) small molecule collections of approved and investigational compounds against these cell lines; and measured metabolically active cells after 48 hours of compound treatment as a proxy for cell viability.\nAssay Submitter: Nathalia J. Martinez, National Center for Advancing Translational Sciences, National Institutes of Health, Rockville, MD, USA; email: natalia.martinez@nih.gov\n[1] Shen, M et al. Quantitative high-throughput phenotypic screening of pediatric cancer cell lines identifies multiple opportunities for drug repurposing. Oncotarget 2017 Dec 19;9(4):4758-4772. PMID 29435139.\nThe cells were obtained from University of North Carolina (UNC), Pediatric Preclinical Testing Program (PPT), and Coriell Institute (CI).\nqHTS cell viability assay:\nCells were assayed in growth media at a density of 500-1,000 cells/well. Five microliters of cells were dispensed into 1,536-well, white, solid-bottom, TC-treated plates (Greiner Bio One) using a multidrop dispenser and incubated at 37 degrees C, 5% CO2, under a humidified atmosphere for 5 hours. Twenty-three nanoliters of compounds and controls (neutral control DMSO or positive control bortezomib at final concentration of 2.3 µM) were subsequently transferred by Kalypsys pintool. For primary screens, the MIPE collection was tested at 11-point dilutions (final concentrations range from 0.78 nM to 46 µM) and the NPC collection at 8-point dilutions (final concentrations range from 0.59 nM to 46 µM). Compounds tested in follow-up screens were assayed at 11-point dilutions. Cells were incubated for 48 hours, followed by addition of 3 µL of CellTiter-Glo (Promega). After a 15 min incubation at room temperature, samples were analyzed for luminescence intensity using a ViewLux High-throughput CCD imager equipped with clear filters."}
{"smiles": "Cc1ccc(C(=O)N(CCCN)[C@@H](c2nc3cc(Cl)ccc3c(=O)n2Cc2ccccc2)C(C)C)cc1", "activity, negative = cytotoxic": "-4.96% [at 95.5 µM] (inactive)"}
{"smiles": "COC1CCC(C(=O)c2ccc3nc4c(cc3c2)CCCO4)CC1", "note": "(stereo not given)", "activity, negative = cytotoxic": "10.4% (inactive)"}
{"smiles": "Cc1c(C(=O)Nc2ccc(N3C[C@@H](C)O[C@@H](C)C3)nc2)cccc1-c1ccc(OC(F)(F)F)cc1", "activity, negative = cytotoxic": "-15.2% (inactive)"}
{"smiles": "C[C@@]1(c2cc(-c3cncnc3)c(F)cc2F)CCSC(N)=N1", "activity, negative = cytotoxic": "-12.2% (inactive)"}
{"smiles": "CC1(COc2ccc3c(c2)ncn3-c2ccc3cccc(N4CCC(N)CC4)c3n2)COC1", "activity, negative = cytotoxic": "9.18% (inactive)"}
{"smiles": "CON(C)C(=O)N1N=C(c2cc(F)ccc2F)S[C@]1(CCCN)c1ccccc1", "activity, negative = cytotoxic": "-6.95% (inactive)"}
{"smiles": "CC(=O)N1CCN(c2ccc(OCc3nn(C)c(C)c3-c3cccc4c(CCCOc5cc(C)c(Cl)c(C)c5)c(C(=O)O)n(Cc5cccnc5)c34)cc2)CC1", "activity, negative = cytotoxic": "4.92% (inactive)"}
{"smiles": "CN(C)CC[C@H](CSc1ccccc1)Nc1ccc(S(=O)(=O)NC(=O)c2ccc(N3CCN(Cc4ccccc4-c4ccc(Cl)cc4)CC3)cc2)cc1[N+](=O)[O-]", "activity, negative = cytotoxic": "3.09% (inactive)"}
{"smiles": "CCC(=O)OCC(=O)[C@@]1(OC(=O)CC)[C@@H](C)C[C@@H]2[C@H]3CCC4=CC(=O)C=C[C@]4(C)[C@@]3(F)[C@@H](O)C[C@@]21C", "activity, negative = cytotoxic": "-2.38% (inactive)"}
{"smiles": "CCC(C)SSc1ncc[nH]1", "note": "(stereo not given)", "activity, negative = cytotoxic": "-12.9% (inactive)"}
{"smiles": "CC1=C[C@@H]2[C@@H]([C@@H](O)C[C@@]3(C)[C@H]2C[C@@H](C)[C@]3(O)C(=O)CO)[C@@]2(C)Cc3cnn(-c4ccccc4)c3C=C12", "activity, negative = cytotoxic": "-12.6% (inactive)"}
{"smiles": "CCC(c1ccc(O)cc1)C(CC)c1ccc(O)cc1", "note": "(stereo not given)", "activity, negative = cytotoxic": "4.64% (inactive)"}
{"smiles": "CC1C(=O)OC2C(O)C34C5CC(C(C)(C)C)C36C(OC(=O)C6O)OC4(C(=O)O5)C12O", "note": "(stereo not given)", "activity, negative = cytotoxic": "-0.738% (inactive)"}
{"smiles": "CCC(=O)N1CCN(c2ccc(-n3c(=O)ccc4cnc5ccc(-c6cnc7ccccc7c6)cc5c43)cc2C(F)(F)F)CC1", "activity, negative = cytotoxic": "8.43% (inactive)"}
{"smiles": "COc1cc2c(cc1OC)[C@@H]1Cc3ccc(OC)c(OC)c3CN1CC2", "activity, negative = cytotoxic": "-17.1% (inactive)"}
{"smiles": "COc1cc2c(cc1Cc1cccc(Cl)c1F)c(=O)c(C(=O)O)cn2[C@H](CO)C(C)C", "activity, negative = cytotoxic": "-5.21% (inactive)"}
{"smiles": "CO[C@H]1/C=C\\O[C@@]2(C)Oc3c(C)c(O)c4c(O)c(c(C=NN5CCN(C6CCCC6)CC5)c(O)c4c3C2=O)NC(=O)C(C)=CC=C[C@H](C)[C@H](O)[C@@H](C)[C@@H](O)[C@@H](C)[C@H](OC(C)=O)[C@H]1C", "activity, negative = cytotoxic": "-12.2% (inactive)"}
{"smiles": "CC(C)CN(C[C@H](O)[C@H](Cc1ccccc1)NC(=O)O[C@H]1CCOC1)S(=O)(=O)c1ccc(N)cc1", "activity, negative = cytotoxic": "10.4% (inactive)"}
{"smiles": "Cc1ccc(S(=O)(=O)Nc2nc3ccccc3nc2Nc2ccc3nsnc3c2)cc1", "activity, negative = cytotoxic": "2.7% [at 29.6 µM] (inactive)"}
{"smiles": "Nc1ccn([C@@H]2O[C@H](CO)[C@@H](O)[C@H]2O)c(=O)n1", "activity, negative = cytotoxic": "0.349% (inactive)"}
{"smiles": "COc1ccc2c(c1)c(C1=C(c3c[nH]c4ccccc34)C(=O)NC1=O)cn2CCCN(C)C", "activity, negative = cytotoxic": "-8.18% (inactive)"}
{"smiles": "C=C1[C@H](n2cnc3c(=O)[nH]c(N)nc32)C[C@H](O)[C@H]1CO", "activity, negative = cytotoxic": "10.4% (inactive)"}
{"smiles": "NC(N)=Nc1nc(CSCCC(N)=NS(N)(=O)=O)cs1", "activity, negative = cytotoxic": "6.1% (inactive)"}
{"smiles": "CCC[C@H](N[C@@H](C)C(=O)N1[C@@H]2CCCC[C@H]2C[C@H]1C(=O)O)C(=O)OCC", "activity, negative = cytotoxic": "-6.41% (inactive)"}
{"smiles": "CC1=C(CC(=O)O)c2cc(F)ccc2C1=Cc1ccc(S(C)=O)cc1", "note": "(stereo not given)", "activity, negative = cytotoxic": "0.767% (inactive)"}
{"smiles": "COc1cc2nccc(Oc3ccc(NC(=O)Nc4cc(C)on4)c(Cl)c3)c2cc1OC", "activity, negative = cytotoxic": "-17.9% (inactive)"}
{"smiles": "CCCCn1c(=O)n(Cc2ccccc2F)c(=O)c2[nH]c(Cc3ccc(NC(C)=O)cc3)nc21", "activity, negative = cytotoxic": "-1.48% (inactive)"}
{"smiles": "Cc1nn(Cc2ccccc2Cl)c(C)c1CN(C)CC(O)COc1ccc(Cl)cc1", "note": "(stereo not given)", "activity, negative = cytotoxic": "-11.8% (inactive)"}
{"smiles": "C[C@@]1(C(=O)Nc2ccc(F)nc2)CCCN1c1nc(Nc2cc(C3CC3)[nH]n2)c2cccn2n1", "Potency": "14.7 µM (active)"}
{"smiles": "CC(C)C[C@@H](C(=O)N[C@H](C(=O)OC1CCCC1)c1ccccc1)[C@H](O)C(=O)NO", "activity, negative = cytotoxic": "-7.31% (inactive)"}
{"smiles": "CC(C)C[C@H](NC(=O)c1cc2ccccc2s1)C(=O)N1CCN(C(=O)[C@H](CO)NS(=O)(=O)c2ccc(Cl)cc2Cl)CC1", "activity, negative = cytotoxic": "1.95% (inactive)"}
{"smiles": "N#CC(=C1Nc2ccccc2S1)c1ccnc(OCc2ccc(CN3CCOCC3)cc2)n1", "activity, negative = cytotoxic": "7.41% (inactive)"}
{"smiles": "CCC[C@H](Nc1nc(-c2ccc(NC(=O)NCC)c(OC)c2)ncc1C)c1cccnc1", "activity, negative = cytotoxic": "-12.2% (inactive)"}
{"smiles": "C[C@H](c1ccc(F)cc1CCCC(=O)O)N(c1cc(F)ccc1F)S(=O)(=O)c1ccc(Cl)cc1", "activity, negative = cytotoxic": "3.62% (inactive)"}
{"smiles": "COC(=O)[C@H](c1ccccc1Cl)N1CCc2sccc2C1", "activity, negative = cytotoxic": "12.9% (inactive)"}
{"smiles": "CC1CNc2c(cccc2S(=O)(=O)N[C@@H](CCCN=C(N)N)C(=O)N2CC[C@@H](C)C[C@@H]2C(=O)O)C1", "note": "(stereo not given in full)", "activity, negative = cytotoxic": "6.04% (inactive)"}
{"smiles": "Cc1csc(-c2nnc(Nc3ccc(Oc4ncccc4-c4ccnc(N)n4)cc3)c3ccccc23)c1", "activity, negative = cytotoxic": "-5.31% (inactive)"}
{"smiles": "COc1cc([C@@H]2c3cc4c(cc3[C@@H](O[C@@H]3O[C@@H]5CO[C@@H](C)O[C@@H]5[C@H](O)[C@@H]3O)[C@H]3COC(=O)[C@H]23)OCO4)cc(OC)c1O", "activity, negative = cytotoxic": "-2.07% (inactive)"}
{"smiles": "O=C1NC(=O)C(c2cnc3ccccn23)=C1c1cn2c3c(cccc13)CN(C(=O)N1CCOCC1)CC2", "activity, negative = cytotoxic": "-20.8% (inactive)"}
{"smiles": "CCCC1OC2C[C@@H]3[C@H]4CCC5=CC(=O)C=C[C@]5(C)[C@H]4C(O)C[C@]3(C)[C@]2(C(=O)CO)O1", "note": "(stereo not given in full)", "activity, negative = cytotoxic": "-2.55% (inactive)"}
